# An excerpt weighted towards active compounds, which were near 10% of everything screened.
# MCF10A rerep: DNA re-replication induction in MCF 10a cells; AID 624296; actives 2.9% (n = 350,000); Potency, µM (doses to about 46.1 µM), inactives show at the highest dose activity, positive = re-replication, usual class: activators; MCF 10A DNA re-replication, Hoechst nuclear intensity, 48 h; note: % of control where 0% means no effect; nearly all actives have a fitted effect of over 50% in size
# KB-3-1 cytotox: KB-3-1 parental cell cytotoxicity. KB-3-1 viability, CellTiter-Glo ATP luminescence, 72 h. Potency, µM (highest dose often 46.1 µM), actives largely listed as cytotoxic. actives 1.4% (n = 400,000). AID 1347075; note: % is set by controls: 0 for no effect and ±100 for the full control effect; nearly all actives have a fitted effect of over 60% in size
#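 Multi-concentration cytotoxicity screen in KB-3-1 cells grown in DMEM lacking phenol red with 10% FBS. After 72 h at 37 °C with compound, ATP-dependent luminescence was recorded.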
# SW480 rereplic: DNA re-replication induction in SW480 cells; Potency, µM (highest dose often 46.1 µM), for the others: top-dose re-replication activation, hits mostly activators; SW480 DNA re-replication, Hoechst DNA content imaging, 48 h; actives 1.8% (n = 340,000); note: % of control where 0% means no effect; nearly all actives have a fitted effect of over 55% in size
#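 Image-based DNA-content assay: after two days of treatment, nuclei were labelled with the DNA dye Hoechst and imaged, and hits were compounds raising the count of nuclei showing high fluorescence intensity.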
# RORg inh: blocks mouse ROR gamma transcriptional activity. P51450. Drosophila S2 Gal4-RORgamma UAS-luciferase reporter, 20 h. Potency, µM (series often up to 53.6 µM), for inactives: at the top dose activity change, negative = inhibition, most hits filed as inhibitors. actives 5.4% (n = 310,000); note: % is set by controls: 0 for no effect and ±100 for the full control effect; nearly all actives have a fitted effect of over 60% in size
# Target sequence (P51450 whole entry, looked up, the tested form may be a part): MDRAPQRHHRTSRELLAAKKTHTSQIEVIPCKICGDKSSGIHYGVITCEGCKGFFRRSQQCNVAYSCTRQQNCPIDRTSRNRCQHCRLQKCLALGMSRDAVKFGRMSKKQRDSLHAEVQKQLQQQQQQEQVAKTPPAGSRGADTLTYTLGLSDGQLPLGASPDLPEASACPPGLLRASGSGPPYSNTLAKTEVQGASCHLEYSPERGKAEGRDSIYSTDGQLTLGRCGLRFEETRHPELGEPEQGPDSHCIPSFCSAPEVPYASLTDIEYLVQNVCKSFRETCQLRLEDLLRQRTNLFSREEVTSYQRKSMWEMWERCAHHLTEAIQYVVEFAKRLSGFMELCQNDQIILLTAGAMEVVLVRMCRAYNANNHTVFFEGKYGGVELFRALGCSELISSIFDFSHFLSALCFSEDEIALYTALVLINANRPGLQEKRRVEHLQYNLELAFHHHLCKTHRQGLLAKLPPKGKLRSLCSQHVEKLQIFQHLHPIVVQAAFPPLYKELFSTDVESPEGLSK
#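 In this cell-based reporter format, copper sulfate (700 uM final) drives Gal4–ROR gamma fusion expression from a metallothionein promoter in Drosophila Schneider cells; compounds preincubated 1 hr, reporter read after 20 hr at ambient temperature.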
# Gal4-VP16 FLuc: counter-screen for ROR gamma inhibitors: Gal4-VP16 reporter; Drosophila S2 Gal4-VP16 UAS-luciferase, luminescence, 20 h; Potency, µM (highest dose often 53.6 µM), without a hit: at the top dose activity, negative = inhibition, usual class: inhibitors; actives 3.5% (n = 310,000);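 note: Gal4-VP16 expression switched on by copper sulfate through the metallothionein promoter; % is set by controls: 0 for no effect and ±100 for the full control effect; nearly all actives have a fitted effect of over 50% in size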
# KB-V1 cytotox: KB-V1 MDR subline cytotoxicity; KB-V1 MDR cells viability, CellTiter-Glo, 72 h; Potency, µM (highest dose often 46.1 µM), usual class: cytotoxic; actives 3.4% (n = 400,000); AID 1347076; note: % is set by controls: 0 for no effect and ±100 for the full control effect; nearly all actives have a fitted effect of over 60% in size
#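 Drug-selected KB-V1 cells, grown in DMEM lacking phenol red with 10% FBS, receive compound titrations; after three days at 37 degrees C, surviving cell ATP is quantified by CellTiter-Glo luminescence and responses normalized and curve-fitted.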
# Active calls of the source: *; i = inactive; ? = inconclusive; nt = no result given; [ ] = dose if it differs, or a comment. Calls come from the whole dose curve; as a rule, active = well fitted curve in the direction sought with a large enough effect; inconclusive = small, poorly fitted or top-dose-only effect, or another doubt; inactive = no such curve, though single readings can be large; an effect the other way counts as inactive or inconclusive. Potency is the fitted concentration of half-maximal effect.
SMILES,MCF10A rerep,KB-3-1 cytotox,SW480 rereplic,RORg inh,Gal4-VP16 FLuc,KB-V1 cytotox
CN(C)CCN(C)Cc1ccccc1Sc1cccc2ccccc12,?,?,?,-41.2%,-13.0%,23.1µM*
COc1ccc2oc(=O)cc(-c3cc4cccc(OC)c4o3)c2c1,-3.2%,i,1.4%,-14.4%,-13.6%,i
O=C(N/N=C/c1ccc2c(c1)OCO2)c1cccnc1,-6.4%,i,-9.2%,-22.7%,18.0%,i
COc1ccc(CN(N=O)C2CC(=O)N(c3ccc(OC)cc3)C2=O)cc1 (stereo not drawn),0.4%,i,-18.0%,?,14.1µM*,i
Cc1cccnc1CN1CCN(C(=O)c2cc(COc3ccc4ncccc4c3)on2)CC1,?,?,2.7%,?,?,6.51µM*
O=C(NCc1ccncc1)C(=O)NCC(c1ccco1)N1CCN(c2ccccc2F)CC1 (stereo not drawn),-2.9%,i,-3.6%,23.3%,-13.0%,2.31µM*
COc1ccc(C)cc1NC(=O)CNC(c1ccccc1)c1ccc(C)cc1 (stereo not drawn),?,4.61µM*,2.59µM*,4.7%,-5.4%,i
CC(C)Oc1ccccc1C1C=C(C(=O)O)Nc2ncnn21 (stereo not drawn),nt,?,nt,nt,nt,i
O=C(NCCN1C(=O)S/C(=C\c2cccc(Cl)c2Cl)C1=O)C1=COCCO1,2.59µM*,20.6µM*,?,2.2%,-11.1%,14.6µM*
CN1CCc2c(sc(NC(=O)c3cc4cc([N+](=O)[O-])ccc4s3)c2C(N)=O)C1,nt,nt,nt,5.62µM*,3.16µM*,nt
COc1ccc(-n2nc3c(c2NC(=O)c2c(-c4ccccc4Cl)noc2C)CS(=O)(=O)C3)cc1,7.3%,i,3.0%,-17.8%,1.6%[0.365 µM],9.2µM*
O=C(CN1CCCCC1)Nc1nnc(-c2ccc([N+](=O)[O-])cc2)s1,2.6%,i,-2.1%,10µM*,-14.8%,i
CC(C)NC(=O)C1CCC(Cn2c(=O)c3sccc3n(CC(=O)N3CCCC3)c2=O)CC1 (stereo not drawn),nt,i,nt,nt,nt,i
O=C(OCc1ccccc1)N(CCCCN(CCCNCc1ccccc1)C(=O)OCc1ccccc1)CCCNCc1ccccc1,5.8µM*,16.4µM*,?,nt,nt,?
COc1cccc(/C=N/Nc2ncnc3scc(-c4ccccc4)c23)c1O,13µM*,?,?,2.82µM*,12.6µM*,?
COc1cccc(-c2ccc3ncnc(N4CCNCC4)c3c2)c1,nt,nt,nt,16.3%,7.2%,nt
O=C(NCC1CCCO1)c1cc2n(n1)C(C(F)(F)F)CC(c1ccc(F)cc1)N2 (stereo not drawn),10.5%,i,-5.4%,34.1%,-6.8%,20.6µM*
CCC(=O)N1CCc2cc(Br)cc(S(=O)(=O)CCC(=O)Nc3ccc(Cl)cc3)c21,nt,i,nt,nt,nt,i
Cc1nn2c(=O)cc(COC(=O)COc3ccccc3C)nc2s1,nt,i,nt,nt,nt,i
COC(=O)c1ccc(NC(=O)C(=O)NCCc2sc(-c3cccc(F)c3)nc2C)cc1,nt,i,nt,nt,nt,i
COc1ccc(C(=O)N2N=C(c3cccs3)CC2c2ccccc2O)cc1 (stereo not drawn),23.8%,i,16.4µM*,5.2%,-4.4%,i
COc1ccc(-c2csc(NC(=S)NC(=O)/C=C/c3ccc(C(C)C)cc3)n2)cc1OC,-0.3%,i,?,3.98µM*,7.94µM*,i
Cc1ccc(Cn2nnc3c(=O)n(CC(=O)N4CCN(c5ccccc5)CC4)cnc32)cc1,?,i,-9.2%,0.6%,-13.5%,5.17µM*
CCOC(=O)c1sc(NC(=O)CN(CC(C)C)CC(C)C)c(C(=O)OCC)c1C,?,?,2.7%,-25.4%,-2.1%,20.6µM*
COc1cc2[nH]c(=S)n(Cc3ccc(C)cc3)c(=O)c2cc1OC,13µM*,i,20.1%,1.78µM*,3.16µM*,i
SMILES,MCF10A rerep,KB-3-1 cytotox,SW480 rereplic,RORg inh,Gal4-VP16 FLuc,KB-V1 cytotox
CCCC(=O)NC(c1ccc(C)cc1)c1ccc2cccnc2c1O (stereo not drawn),20.6µM*,?,?,1.58µM*,2.24µM*,3.66µM*
CC1(C(=O)NCc2ccccc2Br)CCN1Cc1ccc2ccccc2c1 (stereo not drawn),nt,i,nt,nt,nt,i
CC(=O)N1CCc2c(sc(NC(=O)CS(=O)(=O)c3ccc(F)cc3)c2C#N)C1,?,?,?,nt,nt,i
COc1ccc(C)cc1Nc1n[n+](-c2ccccc2)c(-c2ccc(N(C)C)cc2)s1,?,?,?,11.2µM*,5.62µM*,i
CC1(C)C(=O)C2C[C@]3(O)C4=CC(=O)OC(c5ccoc5)[C@]4(C)CCC3[C@](C)(C2=O)C1CC(=O)O (stereo partly drawn),nt,nt,nt,18.8%,1.2%,nt
O=c1c(-c2ccc(F)cc2)nc2cnc(N3CCNCC3)nc2n1C1CC1,nt,nt,nt,-16.8%,-4.9%,nt
CN(C)c1ccc(C(=C2C=CC(=[N+](C)C)C=C2)c2c(O)c(S(=O)(=O)[O-])cc3cc(S(=O)(=O)O)ccc23)cc1,-1.6%,?,-1.3%,8.91µM*,8.91µM*,i
COc1cccc(C(=O)N/N=c2/oc3ccccc3cc2C(N)=O)c1,1.0%,i,-5.7%,31.3%,-1.3%,?
COCCn1c(-c2ccc(OC)cc2)cnc1SCC(=O)Nc1cccc2ccccc12,0.1%,i,3.9%,5.01µM*,21.3%,7.31µM*
N#Cc1ccccc1Oc1ccc(S(=O)(=O)N2CCCCC2)cn1,6.7%,i,0.1%,nt,nt,?
CCCS(=O)(=O)NC(=O)C1(C)CCN(C(=O)c2ccc(OC)cc2OC)C1 (stereo not drawn),nt,i,nt,nt,nt,i
COc1cc(S(=O)(=O)NCCOC23CC4CC(CC(C4)C2)C3)c(OC)cc1Cl,?,?,-7.9%,32.5%,-19.9%,5.8µM*
COC(=O)C1=C(C)Nc2nc3ccccc3n2C1c1cc(OC)c(OC)c(OC)c1 (stereo not drawn),-11.5%,i,-30.6%,12.6µM*,-13.8%,i
COC(=O)c1ccsc1NC(=O)CN1CCN(c2ccc(F)cc2)CC1,16.3%,i,-0.1%,-1.4%,-17.1%,?
Cc1ccc(S(=O)(=O)c2nc(-c3ccccc3F)oc2N2CCCCC2)cc1,nt,i,nt,nt,nt,?
CC1CCc2nc3ncn(Cc4ccc(Cl)cc4)c(=O)c3cc2C1 (stereo not drawn),nt,i,nt,nt,nt,i
O=C(Nc1ccccc1)C(=O)Nc1ccc2c(c1)N(C(=O)C1CC1)CCC2,?,23.1µM*,?,nt,nt,?
COc1ccccc1/C=C/C(=O)NC(=S)NCC1CCCO1 (stereo not drawn),0.8%,i,-2.6%,2.82µM*,?,?
CC1(C(=O)NCc2ccccc2)CCC(=O)N1C1CCN(Cc2ccccc2)CC1 (stereo not drawn),nt,i,nt,nt,nt,i
O=C(O)C/C(=C\c1cccc(NC(=O)c2ccccc2Cl)c1)c1nc2ccccc2s1,-1.4%,i,21.1%,-37.1%,5.7%,i

# Screens from PubChem.
